Source: the supplement of paper PMC10849652
Targets with a hit are over-represented here; the source holds about 7,900 in all. About 0.6% of all pairs of compound and target were hits.

Compound: CN(C)CC(=O)Nc1ccc2[nH]c(=O)c3ccccc3c2c1
Assay: log2 fold change, soluble protein after heating vs DMSO (PISA); higher = thermal stabilisation; K562 cells, 10 uM, 30 min; active = over 0.2 and 3.5 SD of the protein, either way, in both replicates (recomputed)
In short: (§1)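 K562 cells at 2×10^6 cells/mL were treated for 30 min with 10 μM compound, and aliquots were heated for 3 min over 48°C-58°C before pooling. Extraction used PBS with 0.5% NP-40 at 4°C, and soluble protein was the supernatant after 21,000xg for 90 min, measured by TMTpro 16plex LC-MS/MS with channel sums equalised. Thermal stability values, relative to control samples and from duplicates, are log2 fold changes.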

Sequence of UniProt Q6P9B6 (Q6P9B6 whole entry, looked up): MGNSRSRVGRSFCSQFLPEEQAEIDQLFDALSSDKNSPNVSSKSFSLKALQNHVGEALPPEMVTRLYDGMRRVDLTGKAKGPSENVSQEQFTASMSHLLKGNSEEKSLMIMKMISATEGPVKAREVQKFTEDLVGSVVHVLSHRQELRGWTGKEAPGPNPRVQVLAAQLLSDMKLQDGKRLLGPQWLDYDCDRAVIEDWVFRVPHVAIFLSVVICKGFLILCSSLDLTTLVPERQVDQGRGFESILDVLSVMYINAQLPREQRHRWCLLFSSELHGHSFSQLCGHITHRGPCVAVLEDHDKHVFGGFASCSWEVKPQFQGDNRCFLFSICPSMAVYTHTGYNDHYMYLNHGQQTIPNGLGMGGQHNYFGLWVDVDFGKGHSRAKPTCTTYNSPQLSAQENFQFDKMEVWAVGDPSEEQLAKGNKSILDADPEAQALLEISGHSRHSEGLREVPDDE
Sequence of UniProt Q9NVH2 (Q9NVH2 whole entry, looked up): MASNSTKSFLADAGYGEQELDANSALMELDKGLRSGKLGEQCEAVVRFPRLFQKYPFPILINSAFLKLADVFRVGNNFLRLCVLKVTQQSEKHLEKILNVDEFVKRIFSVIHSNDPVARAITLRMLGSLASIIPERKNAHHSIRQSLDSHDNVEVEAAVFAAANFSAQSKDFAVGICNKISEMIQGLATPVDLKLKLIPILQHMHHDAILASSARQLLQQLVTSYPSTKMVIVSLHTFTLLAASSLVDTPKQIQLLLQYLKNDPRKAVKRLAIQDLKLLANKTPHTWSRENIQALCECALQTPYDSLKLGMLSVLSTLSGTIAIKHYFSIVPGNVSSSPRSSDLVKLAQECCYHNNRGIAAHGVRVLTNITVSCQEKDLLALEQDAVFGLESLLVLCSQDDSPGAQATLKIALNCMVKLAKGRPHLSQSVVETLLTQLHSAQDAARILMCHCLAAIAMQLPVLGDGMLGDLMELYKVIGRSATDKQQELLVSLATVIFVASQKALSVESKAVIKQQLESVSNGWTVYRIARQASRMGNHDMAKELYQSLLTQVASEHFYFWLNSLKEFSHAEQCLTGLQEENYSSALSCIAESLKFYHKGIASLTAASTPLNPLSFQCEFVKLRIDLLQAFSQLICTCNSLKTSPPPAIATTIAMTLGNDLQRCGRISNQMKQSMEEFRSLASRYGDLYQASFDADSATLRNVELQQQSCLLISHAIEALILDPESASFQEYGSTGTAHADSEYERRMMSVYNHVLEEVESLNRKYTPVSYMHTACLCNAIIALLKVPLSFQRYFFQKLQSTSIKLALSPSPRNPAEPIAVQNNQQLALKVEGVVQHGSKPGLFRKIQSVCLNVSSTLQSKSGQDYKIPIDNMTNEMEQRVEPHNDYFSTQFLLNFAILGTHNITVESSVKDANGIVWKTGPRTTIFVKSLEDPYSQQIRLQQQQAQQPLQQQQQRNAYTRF
Sequence of UniProt Q8NC54 (Q8NC54 whole entry, looked up): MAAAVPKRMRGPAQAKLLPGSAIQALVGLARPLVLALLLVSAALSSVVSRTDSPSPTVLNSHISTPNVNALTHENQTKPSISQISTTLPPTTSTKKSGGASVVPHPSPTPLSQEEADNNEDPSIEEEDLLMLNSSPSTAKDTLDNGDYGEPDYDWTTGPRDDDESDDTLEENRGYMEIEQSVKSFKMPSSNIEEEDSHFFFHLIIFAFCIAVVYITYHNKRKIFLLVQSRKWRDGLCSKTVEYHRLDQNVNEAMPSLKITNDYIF
Sequence of UniProt Q9H6V9 (Q9H6V9 whole entry, looked up): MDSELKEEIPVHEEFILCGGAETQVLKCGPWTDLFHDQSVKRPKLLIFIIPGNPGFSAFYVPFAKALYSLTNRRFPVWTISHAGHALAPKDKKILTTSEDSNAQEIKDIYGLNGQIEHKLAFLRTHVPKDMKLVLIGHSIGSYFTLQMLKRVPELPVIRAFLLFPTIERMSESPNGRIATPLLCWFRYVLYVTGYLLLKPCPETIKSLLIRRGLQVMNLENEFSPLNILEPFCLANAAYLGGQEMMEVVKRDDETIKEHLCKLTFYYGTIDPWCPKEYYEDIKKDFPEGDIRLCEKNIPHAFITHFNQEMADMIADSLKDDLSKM
Sequence of UniProt Q9Y496 (Q9Y496 whole entry, looked up): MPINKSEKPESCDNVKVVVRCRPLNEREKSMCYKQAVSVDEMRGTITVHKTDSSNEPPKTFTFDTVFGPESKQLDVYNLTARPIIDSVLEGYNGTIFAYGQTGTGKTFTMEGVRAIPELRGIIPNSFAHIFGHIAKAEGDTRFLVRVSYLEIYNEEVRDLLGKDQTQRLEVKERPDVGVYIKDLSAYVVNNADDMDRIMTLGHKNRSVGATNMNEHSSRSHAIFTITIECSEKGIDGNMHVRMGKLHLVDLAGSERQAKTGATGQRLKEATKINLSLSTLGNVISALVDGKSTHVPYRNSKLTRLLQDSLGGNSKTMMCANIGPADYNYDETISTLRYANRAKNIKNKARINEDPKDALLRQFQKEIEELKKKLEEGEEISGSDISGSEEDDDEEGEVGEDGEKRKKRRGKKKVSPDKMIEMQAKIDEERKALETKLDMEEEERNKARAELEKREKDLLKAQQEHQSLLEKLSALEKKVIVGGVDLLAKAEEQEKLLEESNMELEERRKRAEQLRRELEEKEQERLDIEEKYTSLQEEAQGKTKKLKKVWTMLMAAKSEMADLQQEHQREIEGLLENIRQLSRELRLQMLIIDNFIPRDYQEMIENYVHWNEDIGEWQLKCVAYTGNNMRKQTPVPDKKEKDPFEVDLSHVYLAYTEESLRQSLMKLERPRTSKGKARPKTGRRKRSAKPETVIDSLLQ
Sequence of UniProt Q7L2J0 (Q7L2J0 whole entry, looked up): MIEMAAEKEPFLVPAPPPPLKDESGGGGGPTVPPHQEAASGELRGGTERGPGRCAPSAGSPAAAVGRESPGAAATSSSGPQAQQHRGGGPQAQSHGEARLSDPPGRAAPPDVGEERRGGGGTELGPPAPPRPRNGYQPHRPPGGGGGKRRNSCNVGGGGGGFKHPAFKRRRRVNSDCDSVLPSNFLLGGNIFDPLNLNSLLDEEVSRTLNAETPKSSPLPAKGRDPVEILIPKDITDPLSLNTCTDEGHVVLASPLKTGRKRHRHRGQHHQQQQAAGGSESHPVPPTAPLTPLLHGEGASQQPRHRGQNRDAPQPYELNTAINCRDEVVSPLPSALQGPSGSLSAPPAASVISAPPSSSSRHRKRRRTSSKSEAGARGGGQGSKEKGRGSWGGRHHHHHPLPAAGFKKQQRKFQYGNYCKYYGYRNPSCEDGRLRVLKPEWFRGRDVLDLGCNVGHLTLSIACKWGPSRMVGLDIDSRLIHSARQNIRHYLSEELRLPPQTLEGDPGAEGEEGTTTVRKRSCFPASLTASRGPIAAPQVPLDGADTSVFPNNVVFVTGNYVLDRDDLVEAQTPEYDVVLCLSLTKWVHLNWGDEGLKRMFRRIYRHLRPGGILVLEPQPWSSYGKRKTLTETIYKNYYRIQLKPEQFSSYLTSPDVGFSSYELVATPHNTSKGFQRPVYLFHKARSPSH
Sequence of UniProt Q08431 (Q08431 whole entry, looked up): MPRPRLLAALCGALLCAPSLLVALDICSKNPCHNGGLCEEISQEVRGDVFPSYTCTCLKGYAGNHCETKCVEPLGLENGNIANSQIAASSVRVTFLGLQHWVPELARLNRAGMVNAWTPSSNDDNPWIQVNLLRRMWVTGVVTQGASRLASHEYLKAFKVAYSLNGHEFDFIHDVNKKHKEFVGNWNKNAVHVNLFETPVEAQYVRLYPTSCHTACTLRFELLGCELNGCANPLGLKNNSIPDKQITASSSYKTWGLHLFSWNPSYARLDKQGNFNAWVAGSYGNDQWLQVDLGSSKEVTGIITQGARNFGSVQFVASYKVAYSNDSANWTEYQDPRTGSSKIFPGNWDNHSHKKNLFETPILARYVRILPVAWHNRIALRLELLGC
Sequence of UniProt Q9C0E8 (Q9C0E8 whole entry, looked up): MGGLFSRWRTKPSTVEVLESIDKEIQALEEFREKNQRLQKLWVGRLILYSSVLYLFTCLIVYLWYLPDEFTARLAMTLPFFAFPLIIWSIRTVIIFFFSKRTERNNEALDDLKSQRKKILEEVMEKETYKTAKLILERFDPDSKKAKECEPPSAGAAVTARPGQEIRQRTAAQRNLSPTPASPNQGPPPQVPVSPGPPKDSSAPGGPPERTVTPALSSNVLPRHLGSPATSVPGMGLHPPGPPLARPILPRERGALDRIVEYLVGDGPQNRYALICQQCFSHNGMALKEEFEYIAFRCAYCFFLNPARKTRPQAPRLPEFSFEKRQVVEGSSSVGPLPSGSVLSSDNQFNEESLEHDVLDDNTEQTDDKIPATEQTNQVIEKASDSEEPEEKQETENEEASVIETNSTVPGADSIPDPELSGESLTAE
Sequence of UniProt O94889 (O94889 whole entry, looked up): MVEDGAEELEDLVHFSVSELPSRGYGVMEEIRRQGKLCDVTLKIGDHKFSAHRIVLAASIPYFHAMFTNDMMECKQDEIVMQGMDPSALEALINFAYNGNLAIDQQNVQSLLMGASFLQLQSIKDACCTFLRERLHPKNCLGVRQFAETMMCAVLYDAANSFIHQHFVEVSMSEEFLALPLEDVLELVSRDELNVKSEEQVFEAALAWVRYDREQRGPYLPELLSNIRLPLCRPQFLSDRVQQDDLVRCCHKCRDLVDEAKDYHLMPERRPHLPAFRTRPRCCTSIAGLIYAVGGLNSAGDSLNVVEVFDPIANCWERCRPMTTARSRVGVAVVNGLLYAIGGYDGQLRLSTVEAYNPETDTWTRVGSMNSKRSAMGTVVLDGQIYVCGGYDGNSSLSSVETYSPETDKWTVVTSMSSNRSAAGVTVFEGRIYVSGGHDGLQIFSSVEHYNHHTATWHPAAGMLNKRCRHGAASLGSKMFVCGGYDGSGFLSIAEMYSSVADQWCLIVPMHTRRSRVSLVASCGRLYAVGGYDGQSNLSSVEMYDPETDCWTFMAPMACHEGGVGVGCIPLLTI
Sequence of UniProt P33947 (P33947 whole entry, looked up): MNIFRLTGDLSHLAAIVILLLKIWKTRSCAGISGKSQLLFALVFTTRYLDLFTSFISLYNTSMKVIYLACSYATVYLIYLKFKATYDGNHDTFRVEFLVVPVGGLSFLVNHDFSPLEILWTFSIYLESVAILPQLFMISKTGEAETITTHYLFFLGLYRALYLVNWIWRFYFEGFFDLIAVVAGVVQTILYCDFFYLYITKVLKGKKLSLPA

log2 fold change, inactive:
KDM3B (UniProt Q7LBC6) 0.043
MAP2K7 isoform 4 (UniProt O14733) -0.017
MIEF1 (UniProt L0R8F8) -0.018
MARCKSL1 (UniProt P49006) -0.044
MEPCE (UniProt Q7L2J0) 0.061
MCUR1 (UniProt Q96AQ8) -0.038
MED1 (UniProt Q15648) -0.054
LNPEP (UniProt Q9UIQ6) 0.012
IPO7 (UniProt O95373) 0.051
LMNB1 (UniProt P20700) 0.034
MAGEC2 (UniProt Q9UBF1) -0.007
KDELR2 (UniProt P33947) -0.125
INTS7 (UniProt Q9NVH2) 0.038
LMBRD2 (UniProt Q68DH5) 0.002
INPP5B (UniProt P32019) 0.057
IRF2BPL (UniProt Q9H1B7) 0.036
KIF3A (UniProt Q9Y496) 0.032
LNPK (UniProt Q9C0E8) -0.042
LEO1 (UniProt Q8WVC0) 0.121
MCU (UniProt Q8NE86) 0.011
MAP1LC3B2 (UniProt A6NCE7) 0
MAST4 (UniProt O15021) -0.009
ILK (UniProt Q13418) -0.006
LARP7 isoform 3 (UniProt Q4G0J3) 0.064
LDAH isoform 2 (UniProt Q9H6V9) 0.049
MFN2 (UniProt O95140) 0.009
MAGOHB (UniProt Q96A72) 0.013
LMNB2 (UniProt Q03252) -0.033
LTV1 (UniProt Q96GA3) -0.049
KLHL18 (UniProt O94889) -0.073
MFSD5 isoform 2 (UniProt Q6N075) -0.092
MEAK7 (UniProt Q6P9B6) -0.046
MCCC2 (UniProt Q9HCC0) 0.003
ITIH4 (UniProt Q14624) -0.012
KNTC1 (UniProt P50748) 0.037
MFGE8 (UniProt Q08431) -0.103
KCT2 (UniProt Q8NC54) 0.064
MAPK9 (UniProt P45984) 0
LSS (UniProt P48449) 0.055

Compound: CN(CCOC1=CC=C(C=C1)C[C@H]2C(=O)NC(=O)S2)C3=CC=CC=N3 (racemic) [rosiglitazone]
Assay: as above
In short: as §1

log2 fold change, inactive:
KDM3B (UniProt Q7LBC6) 0.048
MAP2K7 isoform 4 (UniProt O14733) 0.033
MIEF1 (UniProt L0R8F8) -0.019
MARCKSL1 (UniProt P49006) 0.012
MEPCE (UniProt Q7L2J0) -0.019
MCUR1 (UniProt Q96AQ8) 0.025
MED1 (UniProt Q15648) 0.001
LNPEP (UniProt Q9UIQ6) 0.016
IPO7 (UniProt O95373) 0.067
LMNB1 (UniProt P20700) -0.049
MAGEC2 (UniProt Q9UBF1) 0.011
KDELR2 (UniProt P33947) 0.017
INTS7 (UniProt Q9NVH2) 0.033
LMBRD2 (UniProt Q68DH5) -0.023
INPP5B (UniProt P32019) 0.012
IRF2BPL (UniProt Q9H1B7) 0.067
KIF3A (UniProt Q9Y496) 0.174
LNPK (UniProt Q9C0E8) 0.01
LEO1 (UniProt Q8WVC0) 0.006
MCU (UniProt Q8NE86) 0.034
MAP1LC3B2 (UniProt A6NCE7) 0.044
MAST4 (UniProt O15021) 0.067
ILK (UniProt Q13418) 0.051
LARP7 isoform 3 (UniProt Q4G0J3) 0.003
LDAH isoform 2 (UniProt Q9H6V9) -0.031
MFN2 (UniProt O95140) 0.03
MAGOHB (UniProt Q96A72) 0.017
LMNB2 (UniProt Q03252) -0.005
LTV1 (UniProt Q96GA3) -0.032
KLHL18 (UniProt O94889) -0.019
MFSD5 isoform 2 (UniProt Q6N075) -0.032
MEAK7 (UniProt Q6P9B6) 0.103
MCCC2 (UniProt Q9HCC0) 0.012
ITIH4 (UniProt Q14624) 0.129
KNTC1 (UniProt P50748) 0.044
MFGE8 (UniProt Q08431) -0.092
KCT2 (UniProt Q8NC54) 0.009
MAPK9 (UniProt P45984) 0.04
LSS (UniProt P48449) 0.077
